# Bioassay records as filed in PubChem.
# An excerpt weighted towards active compounds, which were near 1.8% of everything screened.
# RPL19A TOR yeast: RPL19A-GFP expression modulators in yeast, primary screen, cell-based, S. cerevisiae, multiplex flow cytometry, MLPCN; 0.3% of 330,000 active; S. cerevisiae RPL19A-GFP strain, 3 h; active compounds read low; percent response vs DMSO, % at 10 µM;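 active = percent response vs DMSO below 50%; inconclusive = fewer than 70 events counted for the yeast strain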;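 note: median channel GFP fluorescence of the barcoded RPL19A-GFP strain; ratio of sample median GFP to plate DMSO average so 100% = DMSO; lower means less RPL19A-GFP as with rapamycin TOR inhibition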
# AGP1-GFP MLPCN: modulators of AGP1-GFP expression in yeast TOR pathway, primary screen, cell-based, multiplex flow cytometry, S. cerevisiae, MLPCN library; GFP response vs DMSO, % at 10 µM; 3 h; GFP as percent of DMSO wells; AID 2066, 2009; 0.02% of 320,000 active;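 active = GFP response relative to DMSO above a set limit, near screen average plus 3 SD, cut at about 150% in these data; inconclusive = fewer than 70 cells counted for the yeast strain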;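 note: median GFP channel fluorescence of the gated AGP1 strain per well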
# Myeloid diff MLP: induction of myeloid progenitor differentiation, primary screen, cell-based, flow cytometry, MLPCN library; calls only at 10 µM; 1% of 360,000 active; ER-HoxA9 myeloid progenitors, lysozyme-GFP differentiation;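 active = normalized GFP-positive differentiation at or above the plate's own cutoff, the solvent-only control mean plus 3 SD; inconclusive = no clear call, values can overlap the other calls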;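 note: cells exposed to compound for four days before flow analysis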
# CIT2 TOR yeast: modulators of CIT2-GFP expression in yeast, primary screen, S. cerevisiae, GFP fusion, multiplex flow cytometry, MLPCN library; S. cerevisiae CIT2-GFP strain, 3 h; 100 means same as DMSO wells; GFP response vs DMSO, % at 10 µM; 0.065% of 320,000 active;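 active = GFP response relative to DMSO above a set limit, near the screen mean plus 3 SD, cut at about 150% in these data; inconclusive = Fewer than 70 cells measured for a yeast strain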;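 note: ratio of well median GFP fluorescence to mean of DMSO wells on the plate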
# LAP4-GFP MLPCN: modulators of LAP4-GFP expression in yeast, primary screen, S. cerevisiae, multiplex flow cytometry, MLPCN library; 3 h; median GFP as percent of DMSO wells; GFP response vs DMSO, % at 10 µM; 0.34% of 320,000 active;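 active = GFP response vs DMSO above a set limit, about the screen mean plus 3 SD, cut at about 150% in these data; inconclusive = under 70 cell events counted for the yeast strain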
# MEP2 TOR yeast: modulators of MEP2-GFP levels in yeast, primary screen, S. cerevisiae, multiplex flow cytometry, MLPCN library; S. cerevisiae MEP2-GFP strain, 3 h; 100% = DMSO control level; GFP response vs DMSO, % at 10 µM; 0.51% of 330,000 active; AID 2016, 2009;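 active = GFP response versus DMSO above a set limit, roughly screen mean plus 3 SD, cut at about 180% in these data; inconclusive = fewer than 70 cells counted for a yeast strain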;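 note: median GFP fluorescence of the barcode-gated MEP2-GFP cells per well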
# * hit, by the source's call; i = inactive; ? = inconclusive; . = no result shown; + = active, no number; [ ] = dose if it differs, or a comment.
SMILES,RPL19A TOR yeast,AGP1-GFP MLPCN,Myeloid diff MLP,CIT2 TOR yeast,LAP4-GFP MLPCN,MEP2 TOR yeast
COc1ccc(C(=O)NC(=S)Nc2ccc(N3CCCC3)cc2)cc1,96.7,98.4,i,82.3,106.3,91.6
CC(Cc1c[nH]c2ccccc12)NC(=O)OCCCl (configuration not stated),100.3,92.2,+,106.9,91.8,103.2
Cc1ccc(OCC(=O)c2cc(C)n(-c3cc(C)on3)c2C)c([N+](=O)[O-])n1,.,.,+,.,.,.
COC(=O)C1=C(C)N(Cc2ccccc2)C(=NCc2cccc(C(F)(F)F)c2)N[C@H]1c1cccc(C(F)(F)F)c1,107.5,113.2,?,103.0,107.7,103.7
COc1ccccc1NS(=O)(=O)c1cc(NC(=O)C2=NNC(=O)CC2)ccc1C,101.6,94.5,i,92.8,102.2,97.7
COc1c(C)cc(C(O)c2ncc(-c3ccccc3Cl)[nH]2)cc1C (configuration not stated),.,.,i,.,.,.
O=S(=O)(O)c1cc(O)c2c(O)c(N=Nc3cc(Cl)ccc3O)c(S(=O)(=O)O)cc2c1,96.6,97.0,i,85.2,95.2,100.5
O=C(Nc1cccc(Cl)c1)Nc1nnc([C@@H]2C[C@H](O)[C@@H](CO)O2)s1,.,.,i,.,.,.
O=C(Nc1nc(-c2ccccn2)cs1)c1ccc(Cl)s1,68.5,21.6,?,?,312.1*[may fluoresce violet],233.2*[may fluoresce violet]
COCCN1C(=O)/C(=C/c2ccc(N3CCCC3)cc2)SC1=S,107.1,95.1,+,116.5,104.2,119.3
Cc1cc(C)c2c(N)c3cccc(C)c3nc2n1,61.8,25.1,?,?,94.5,321.8*[may fluoresce violet]
Nc1nc(NCc2ccco2)nc(NC2CCCCC2)c1[N+](=O)[O-],92.2,97.4,i,86.4,100.9,93.5
CCN(CC(=O)Nc1c(F)cccc1F)C(=O)Cn1c(=O)cnc2ccccc21,98.9,105.9,i,96.0,105.4,97.7
COc1cc(CCC(=O)O)on1,104.8,94.7,i,99.7,87.8,105.3
COc1cccc(OC)c1-c1nn2c(-c3ccco3)nnc2s1,100.2,94.2,i,100.4,104.7,100.4
COc1ccc(S(=O)(=O)Oc2cccc(C(=S)N3CCOCC3)c2)cc1,99.7,98.5,i,92.4,99.1,103.0
Cc1nnc(SCC(=O)Nc2cccc([N+](=O)[O-])c2)n1CC1CCCO1 (configuration not stated),103.3,95.9,i,105.9,98.9,103.5
CC(C)(C)c1nnc(N/N=C/c2ccccc2O)n(N)c1=O,89.7,89.4,?,86.9,99.3,82.6
C(=C/c1nccc2c1[nH]c1ccccc12)/c1ccc2c(c1)OCO2,.,.,+,.,.,.
Cc1[nH]c(=O)[nH]c(=O)c1NC(=O)c1sc2nc3c(C)cccc3cc2c1N,102.0,101.9,+,102.3,88.5,93.9
CCN(CC)C(=O)c1sc(NC(=O)c2cccs2)c(C#N)c1C,101.1,100.4,i,102.7,106.4,105.0
O=C1CC(N2CCN(Cc3ccccc3)CC2)C(=O)N1c1ccc2c(c1)OCCO2 (configuration not stated),101.8,102.7,i,103.2,102.0,91.2
CCCN(CC(=O)Nc1ccc(F)c(F)c1F)C(=O)Cn1c(=O)cnc2ccccc21,98.4,108.5,+,93.6,105.0,97.4
Cc1cc(-c2ccc(N=Nc3c(S(=O)(=O)O)cc4cc(S(=O)(=O)O)cc(N)c4c3O)c(C)c2)ccc1N=Nc1c(S(=O)(=O)O)cc2cc(S(=O)(=O)O)cc(N)c2c1O,?,53.0,.,51.1,400.2*[may fluoresce red],71.9
COCCN1C(=O)CSCC1(C)C(=O)Nc1c(C)cccc1C (configuration not stated),.,.,i,.,.,.
SMILES,RPL19A TOR yeast,AGP1-GFP MLPCN,Myeloid diff MLP,CIT2 TOR yeast,LAP4-GFP MLPCN,MEP2 TOR yeast
O=c1cc(N2CCN(c3ccccc3)CC2)[nH]c(=O)n1Cc1ccc(F)cc1,92.7,96.0,+,94.1,108.8,97.2
COc1ccc(-c2[nH]ncc2Oc2ccccc2OC)c(O)c1,99.6,101.0,+,90.2,103.7,103.6
CC(C)N(Cc1ccccc1)C(=O)CN1C(=O)COc2ccc(S(=O)(=O)NC3CCCC3)cc21,92.5,90.7,i,90.8,87.5,87.0
O=C(Nc1ccc2c(c1)CCCN2C(=O)c1cccs1)c1ccccc1,90.5,93.5,+,79.3,97.8,88.2
Cc1nc2c(-c3ccc(Cl)cc3)cnn2c(N)c1-c1ccc(F)cc1,107.0,98.7,?,107.5,93.1,111.5
Nc1ccc(O)c2c1C(=O)c1ccccc1C2=O,97.0,92.0,i,110.0,145.6,147.3
CN1CCN(c2ccc(NS(=O)(=O)c3ccc(Cl)cc3)cn2)CC1,94.7,98.4,+,92.7,100.2,95.4
O=S(=O)(Nc1nc2ccccc2nc1Cl)c1ccc2ccccc2c1,105.4,86.6,i,87.6,122.4,185.1*
Brc1cc(Br)c2nc(-c3cccs3)ccc2c1,94.2,85.1,i,73.6,151.2*,90.8
C/C(=N\NC(=O)c1ccc(Cl)c(Cl)c1)c1ccccn1,136.7,109.1,?,109.4,285.4*,133.5
CC1(C(=O)NS(=O)(=O)c2ccc(F)cc2F)CCN1C(=O)Cc1ccc(Cl)cc1Cl (configuration not stated),.,.,i,.,.,.
Cc1sc2nc(SCC(=O)c3cccs3)n(Cc3ccco3)c(=O)c2c1C,95.7,94.1,+,106.5,102.0,109.5
Cc1ccc(/C=C2\SC(=S)N(CCC(=O)NNC(=O)c3cccc(O)c3)C2=O)cc1,21.4*[may fluoresce violet],14.3,i,?,78.5,150.7
Cc1cccc(S(=O)(=O)c2c(N)n(Cc3ccco3)c3nc4ccccc4nc23)c1,101.0,100.2,+,105.0,100.2,104.8
OCCCc1nc2n(n1)C(c1ccccc1)C=C(c1ccccc1)N2 (configuration not stated),99.6,97.5,i,92.8,93.7,86.7
Cc1ccccc1C(=O)Nc1ccc(N2CCN(C)CC2)nc1,102.1,104.7,+,96.5,93.0,100.6
COc1cc(/C=c2\sc3n(c2=O)C(c2ccccc2)C(c2ccccc2)=NN=3)ccc1O (configuration not stated),97.9,100.8,+,105.2,96.3,104.9
Cc1ccc(-c2cc(C(=O)Nc3cccnc3)c3ccccc3n2)s1,103.2,97.2,i,104.3,103.9,99.0
Cc1nn(C)cc1C(C)NC(=O)c1cc(COc2ccc(F)c(F)c2)on1 (configuration not stated),85.5,122.2,i,136.6,124.0,201.8*
COc1ccc(Cl)cc1N(CC(=O)N1CCCC1)S(=O)(=O)c1ccc(C)cc1,47.0*[may fluoresce violet],?,i,?,90.2,216.3*[may fluoresce violet]
Cc1ccc(-c2onc3ccc(C4(C)OCCO4)cc23)cc1,45.9*[may fluoresce violet],?,i,?,90.5,216.6*[may fluoresce violet]
